Data on seven molecules can be found in PubChem BioAssay (NCI).

What all share (assay): NCI-60 one-dose screen, 48 h (100 = growth as untreated, 0 = no growth, -100 = all killed)
Details in all cases: 10 µM unless noted

Assay [1] relates to SR leukemia.
In assay [2] the test system is RPMI-8226 leukemia.
The subject of assay [3] is OVCAR-8 ovarian.
For assay [4], the system named is OVCAR-5 ovarian.
In assay [5] the test system is OVCAR-4 ovarian.
The test system of assay [6] is SK-OV-3 ovarian.
The test system of assay [7] is IGROV1 ovarian.
The test system of assay [8] is OVCAR-3 ovarian.
Assay [9] deals with HS 578T breast.
Assay [10] deals with NCI/ADR-RES ovarian.
Assay [11] deals with BT-549 breast.
In assay [12] the test system is MDA-MB-435 melanoma.
Assay [13] relates to SW-620 colon.
Assay [14] relates to MCF7 breast.
Assay [15] concerns HCT-116 colon.
Assay [16] has as its system HCC-2998 colon.
Assay [17] relates to KM12 colon.
Assay [18] relates to T-47D breast.

Several values for one entry are separate records, joined by “and”; a condition that tells them apart may be missing. Equal entries are not always repeated. About 83,000 compounds went through this panel and 20% of them were active in at least one assay; those are over-represented in the sample as a whole.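 Each cell line was grown in a 96-well plate and treated with one concentration of compound for 48 hours. Values below 10 were considered active.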 Values without a mark were called inactive. Activity calls are given as the source filed them.

On to `CCN1CCN(C(=O)[C@]23CC[C@@H](C)[C@H](C)[C@@H]2C2=CC[C@@H]4[C@@]5(C)CCC(=O)C(C)(C)[C@@H]5CC[C@@]4(C)[C@]2(C)CC3)CC1`, for which the growth in assay [1] is -13.4% (active); in assay [2] it was -34.4% (active); in assay [3], 16.5%; in assay [4], -3.73% (active); in [5] it was 18%; in assay [6], 16.2%. In addition, the growth in assay [7] was 14.7%; in assay [8], 16.6%; in assay [9] it was -1.77% (active); in assay [10], 9.16% (active); in [11], -26% (active); in assay [12], 11%. The growth was -50.4% (active) in assay [13]; 4.77% (active) in assay [14]; -48.3% (active) in assay [15]; 0.569% (active) in [16]; 6.9% (active) in [17].

Turning to `Cc1ccc(S(=O)(=O)Nc2cc(Sc3ccccc3)c(O)c3ccccc23)cc1`, the growth in assay [1] is 20.8%; in assay [2] it was 28.8%; in [3], -0.704% (active); in [4], 106%; in assay [5] it was -99.7% (active); in assay [6], 115%. In addition, the growth in [7] is 85%; in assay [8], -5.01% (active); in [9] it was 98.7%; in [10] it was 5.05% (active); in assay [18] it was -1.22% (active); in [11] it was 97.1%. Also, the growth is -95.4% (active) in assay [12]; 108% in assay [13]; 64.1% in assay [14]; 58.9% in assay [15]; 106% in assay [16]; 86.4% in assay [17].

With `N#CC1C(=O)c2ccccc2C1c1ccccc1` (stereo not given), the growth in [1] was 85.1% and 106%; in assay [2] it was 111% and 102%; in assay [3] it was 96.9% and 97.3%; in [4], 110% and 104%; in assay [5], 99.5% and 99.2%; in assay [6], 105% and 114%. In addition, the growth in assay [7] was 100% and 110%; in assay [8], 84.9% and 107%; in assay [9] it was 116% and 105%; in assay [10], 108% and 107%; in [18] it was 96.5% and 99.9%; in assay [11], 107%. The growth in assay [13] is 121% and 104%; in assay [14], 102% and 99.5%; in assay [15], 105% and 101%; in assay [16], 111% and 115%; in assay [17], 109% and 102%.

Consider `CN(C)C(=O)c1cc2cnc(Nc3ccc(-c4csc5c(=S)cc(N6CCOCC6)oc45)cc3)nc2n1C1CCCC1`, for which the growth in [1] was -3.12% (active); in assay [2], -35.9% (active); in assay [3], 7.87% (active); in assay [4], 17%; in assay [5], 18.5%; in assay [6], 16.4%. Also, the growth in assay [7] was 8.93% (active); in assay [8], 13.6%; in assay [9], 5.04% (active); in assay [10] it was 14.1%; in assay [11] it was 9.89% (active); in [12], 17.3%. Moreover, the growth is 4.89% (active) in assay [13]; -5.27% (active) in assay [14]; 2.89% (active) in [15]; 8.51% (active) in assay [16]; 6.53% (active) in assay [17].

`Cc1ccc(C(=O)c2ccc(CC(=O)N=Nc3c(O)[nH]c4ccc(OC(F)(F)F)cc34)n2C)cc1`: the growth in assay [1] is 102%; in assay [2], 102%; in assay [3] it was 94%; in assay [4], 100%; in assay [5], 118%; in assay [6] it was 96.9%. For the same molecule, the growth in assay [7] was 85.2%; in [8], 117%; in assay [9], 94.5%; in assay [10] it was 92.4%; in assay [11] it was 95.3%; in [12], 97.9%. Moreover, the growth is 95.7% in assay [13]; 91.5% in assay [14]; 97% in [15]; 119% in assay [16]; 94% in [17].

In the case of `Cc1ccc(NC(=O)N/C(N)=N/c2nc(=O)c3ccccc3s2)cc1`, the growth was 88.1% in assay [1]; 101% in assay [2]; 101% in assay [3]; 102% in assay [4]; 99.8% in assay [5]; 94.5% in [6]. Also, the growth in assay [7] is 91.9%; in [8], 100%; in assay [9], 82.9%; in assay [10], 110%; in assay [18], 109%; in assay [11] it was 86.4%. Moreover, the growth in [13] is 92.7%; in assay [14] it was 84.9%; in assay [15] it was 94.1%; in assay [16], 102%; in assay [17], 103%.

Take `COC1=CC(c2ccc[nH]2)=N/C1=C\c1[nH]c(C)c(C(=O)Oc2ccccc2)c1C`: the growth in assay [1] is 6.67% (active); in assay [2] it was -13.4% (active); in assay [3], -13.8% (active); in [4], -41.5% (active); in assay [5], -48.8% (active); in assay [6], 1.25% (active). In addition, the growth was -35.4% (active) in assay [7]; -39.7% (active) in assay [8]; -27.5% (active) in assay [9]; -3.96% (active) in assay [10]; -15.4% (active) in [11]; -68.6% (active) in assay [12]. In addition, the growth in assay [13] is -20.9% (active); in [14], -54.7% (active); in [15] it was -82.1% (active); in [16] it was -81.6% (active); in assay [17], -66% (active).
